Source: PubChem BioAssay (NCATS)
Results filed as inconclusive are left out. Where a call stands in place of a potency, no number is given. Some compounds were tested as several samples or in several runs, with calls that do not always agree. Activity calls are given as the source filed them. The call rests on the fitted dose curve; in most records, active means well fitted inhibition curve with a large enough effect; inconclusive means small, poorly fitted or top-dose-only effect; inactive means flat fitted curve, though single readings scatter.

Molecular target: Glutathione peroxidase 1 (Homo sapiens) (UniProt P07203)
Experiment: Primary qHTS Assay for Inhibitors of Recombinant Selenoprotein Glutathione Peroxidase 1 (GPX1) (AID 1845191); further: nearly all actives have a fitted effect of over 65% in size
Conditions: recombinant GPX1, GR-coupled NADPH fluorescence, 15 min; series mostly up to 48.8 µM; activity, negative = inhibition: at the top concentration
Method in brief: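 Recombinant GPX1 (10 nM final) was preincubated with compound for 30 min at room temperature, then reacted with 1 mM GSH, 0.5 mM CHP, 0.5 mM NADPH and 100 nM glutathione reductase; NADPH fluorescence (340/450 nm) was read at 0 and 15 min.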
Potency means the concentration at half of the fitted maximal effect.

Sequence of Glutathione peroxidase 1 (Homo sapiens) (P07203 whole entry, looked up): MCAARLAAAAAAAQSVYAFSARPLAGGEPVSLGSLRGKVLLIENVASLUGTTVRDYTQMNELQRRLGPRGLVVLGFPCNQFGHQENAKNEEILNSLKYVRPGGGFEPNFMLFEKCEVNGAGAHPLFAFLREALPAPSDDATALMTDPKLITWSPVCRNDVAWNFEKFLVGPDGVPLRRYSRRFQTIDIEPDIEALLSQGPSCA

| SMILES | Potency | outcome | activity, negative = inhibition |
| --- | --- | --- | --- |
| Nc1ccn([C@@H]2O[C@H](CO)[C@@H](O)[C@H]2O)c(=O)n1 | inactive |  |  |
| CN(C)N=Nc1nc[nH]c1C(N)=O |  | inactive |  |
| CCCCCCCCCCCCCCCC(=O)O[C@H]1[C@@H](O)[C@@H](O)[C@@H]([C@H](NC(=O)[C@@H]2C[C@@H](CCC)CN2C)[C@H](C)Cl)O[C@@H]1SC |  |  | -2.56% (inactive) |
| O=C(Nc1cccc(Cl)c1)Nc1ncc(CCNc2ncnc3ccsc23)s1 |  | inactive |  |
| CCCCOCCOc1nc(-c2ccc(C(=O)O)c(F)c2)sc1C |  |  | -17.7% (inactive) |
| NCC1CCC(C(=O)O)CC1 (stereo unspecified) | inactive |  |  |
| CCC[C@H](N[C@@H](C)C(=O)N1[C@@H]2CCCC[C@H]2C[C@H]1C(=O)O)C(=O)OCC |  | inactive |  |
| CCCCC[C@H](O)C=C[C@H]1[C@H](O)CC(=O)[C@H]1CC=CCCCC(=O)O |  | inactive |  |
| CC[C@H](C)C(=O)O[C@H]1C[C@H](O)C=C2C=C[C@H](C)[C@H](CC[C@@H](O)C[C@@H](O)CC(=O)O)[C@H]21 |  | inactive |  |
| CN1CCN(c2ncc(-c3cc(Cl)cc(Cl)c3Cl)c(N)n2)CC1 |  | inactive |  |
| O=C1CCCC(=O)C1C(=O)c1ccc(C(F)(F)F)cc1[N+](=O)[O-] | inactive |  |  |
| O=C(NCCCCN1CCOCC1)c1cc2ccccc2o1 |  | inactive |  |
| C[C@@H](O)[C@H]1C(=O)N2C(C(=O)OCOC(=O)C(C)(C)C)=C(SC3CN(C4=NCCS4)C3)[C@H](C)[C@H]12 |  | inactive |  |
| N#Cc1c(N(CC(=O)O)CC(=O)O)sc(C(=O)O)c1CC(=O)O |  |  | 3.72% (inactive) |
| COC1CCC(C(=O)c2ccc3nc4c(cc3c2)CCCO4)CC1 (stereo unspecified) |  | inactive |  |
| COc1ccnc(CS(=O)c2nc3ccc(OC(F)F)cc3[nH]2)c1OC (stereo unspecified) | 9.04 µM (active) and inactive |  |  |
